# Reference: the supplement of paper PMC12067926
# Unmarked numbers belong to inactive results.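 How the source made its calls: active = growth AUC significantly below the DMSO wells by Dunnett test; inactive = the rest.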
# Columns and labels:
# Assay in all cases: relative growth (AUC of 72 h growth curve relative to DMSO control, dAUC) (ratio); higher = more growth (less inhibition), active = hit call of the paper
# Conditions in all cases: 20 µM
# [1] = tested on: Aeromonas 1 (Aeromonas sp. AE235)
# How it was run: (§1)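 Each chemical was tested at 20 µM (1% DMSO) in 96-well plates seeded with a 1:100 dilution of cultures grown to carrying capacity in Luria–Bertani medium. These were isolates from Icelandic stream sediments and Silwood Park soil, as well as whole sediment communities. A plate reader took A600 readings hourly over 72 h, and three biological replicates were averaged. Relative growth (dAUC) is the spline-integrated area under the growth curve relative to the mean of the DMSO controls.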
# [2] = tested on: Aeromonas 2 (Aeromonas sobria)
# How it was run: as §1
# [3] = tested on: Aeromonas 3 (Aeromonas popoffii)
# How it was run: as §1
# [4] = tested on: Argrobacterium 1 (Agrobacterium sp.)
# How it was run: as §1
# [5] = tested on: Arthrobacter 1 (Arthrobacter humicola)
# How it was run: as §1
# [6] = tested on: Arthrobacter 2 (Arthrobacter humicola)
# How it was run: as §1
# [7] = tested on: Arthrobacter 3 (Arthrobacter sp.)
# How it was run: as §1
# [8] = tested on: Community 10
# How it was run: as §1
# [9] = tested on: Community 4
# How it was run: as §1
# [10] = tested on: Community 6
# How it was run: as §1
# [11] = tested on: Community 7
# How it was run: as §1
# [12] = tested on: Community 8
# How it was run: as §1
# [13] = tested on: Community 9
# How it was run: as §1
# [14] = tested on: Flavobacterium 1 (Flavobacterium glaciei)
# How it was run: as §1
# [15] = tested on: Flavobacterium 2 (Flavobacterium succinicans)
# How it was run: as §1
# [16] = tested on: Hymenobacter 1 (Hymenobacter glaciei)
# How it was run: as §1
# [17] = tested on: Microbacterium 1 (Microbacterium arborescens)
# How it was run: as §1
# [18] = tested on: Neobacillus 1 (Neobacillus soli)
# How it was run: as §1
# [19] = tested on: Oryzobacter 1 (Oryzobacter terrae)
# How it was run: as §1
# [20] = tested on: Paenibacillus 1 (Paenibacillus castaneae)
# How it was run: as §1
Compound,relative growth [1],relative growth [2],relative growth [3],relative growth [4],relative growth [5],relative growth [6],relative growth [7],relative growth [8],relative growth [9],relative growth [10],relative growth [11],relative growth [12],relative growth [13],relative growth [14],relative growth [15],relative growth [16],relative growth [17],relative growth [18],relative growth [19],relative growth [20]
O=C(NC(=O)c1c(F)cccc1F)Nc1ccc(OC(F)(F)C(F)OC(F)(F)F)c(Cl)c1 (configuration not stated),0.958,0.975,0.988,0.995,0.843,0.911,0.942,0.965,0.934,0.934,1.11,0.997,0.925,0.951,0.969,0.944,1.05,0.888,0.958,0.957
O=C(O)CNCP(=O)(O)O,0.998,1,1.03,1.01,0.952,1.04,1.04,–,1.03,1.07,1.06,1.04,1.04,0.964,1.02,1.11,1.05,1.04,1.02,0.969
CNC(=O)Oc1cccc(/N=C/N(C)C)c1,1,0.973,0.975,0.977,0.93,0.951,1.1,0.8,0.984,0.995,1.15,1.03,1.07,0.984,0.99,0.815,1.02,0.97,1.05,0.96
CS(=O)(=O)NC(=O)c1cc(Oc2ccc(C(F)(F)F)cc2Cl)ccc1[N+](=O)[O-],1.02,1.02,1.03,1.02,0.905,1.07,1.05,1.09,1.02,1.03,1.04,1.05,1.07,1.06,1.02,1.04,1.03,1.02,0.957,1.03
CCNC(=O)NC(=O)/C(C#N)=N/OC,0.983,0.967,0.988,1.01,0.901,0.894,0.975,1.03,0.963,1,1.13,1.02,0.993,1.01,0.994,1.02,0.986,0.997,0.977,0.994
N#Cc1c[nH]cc1-c1cccc2c1OC(F)(F)O2,0.982,0.92,0.986,0.99,0.868,0.824,0.882,0.855,0.977,0.93,1.12,1.02,0.914,0.83,0.856,0.958,1.01,0.915,1.14,0.904
N#Cc1sc2c(=O)c3ccccc3c(=O)c=2sc1C#N,0.852,0.905,1.07,1.09,0.649 (active),0.193 (active),0.557 (active),1.16,1.12,1.12,1.06,1.06,1.09,0.359 (active),1.05,0.709,0.965,1,0.898,0.928
CC[C@H](C)C1O[C@]2(C=C[C@@H]1C)C[C@@H]1C[C@@H](C/C=C(\C)[C@@H](O[C@H]3C[C@H](OC)[C@@H](O[C@H]4C[C@H](OC)[C@H](NC)[C@H](C)O4)[C@H](C)O3)[C@@H](C)/C=C/C=C3\CO[C@@H]4[C@H](O)C(C)=C[C@@H](C(=O)O1)[C@]34O)O2 (some centres not stated),1.08,0.923,0.979,1.11,0.108 (active),0.00328 (active),0.324 (active),0.9,0.787,0.509 (active),0.976,0.952,0.404 (active),0.0154 (active),0.832,0.356 (active),1.04,0.894,0.00218 (active),0.0061 (active)
C[N+](C)(C)CCCl,0.996,0.944,0.977,1.01,1.05,1,0.987,0.819,0.978,0.92,0.749,0.988,1.01,1.09,0.996,0.977,0.994,0.993,1.05,0.97
CCN(CC)c1nc(C)cc(OP(=S)(OC)OC)n1,1,0.982,1.02,1.04,0.998,0.924,0.956,–,1.01,0.982,0.988,1.04,1.04,1.05,0.995,1,1.03,1.03,1.06,1.02
CS(=O)(=O)c1ccc(C(=O)C2C(=O)CCCC2=O)c([N+](=O)[O-])c1,0.965,1,0.97,0.959,1,1.07,1.02,–,1.06,1.04,0.957,1.06,1.04,1.07,1.04,1.07,1.04,1.04,1.01,1.03
CCCN(CCOc1c(Cl)cc(Cl)cc1Cl)C(=O)n1ccnc1,1.02,0.971,1,1.01,0.702,0.209 (active),0.352 (active),–,0.934,0.982,0.969,1.02,0.998,0.335 (active),0.935,0.75,0.953,1.05,0.236 (active),0.59 (active)
CN/C(=N\[N+](=O)[O-])NCc1cnc(Cl)s1,1,0.976,0.985,0.98,0.983,0.841,0.873,–,0.981,0.914,1.06,1,0.871,0.869,0.939,0.958,0.983,0.85,1.05,0.961
COCc1cnc(C2=NC(C)(C(C)C)C(=O)N2)c(C(=O)O)c1 (configuration not stated),0.932,0.973,1,1,0.954,1.01,0.931,–,0.84,0.937,1.14,0.983,0.959,0.978,1,1.02,1.02,0.961,1.05,0.966
Cc1ccc(/N=C/N(C)/C=N/c2ccc(C)cc2C)c(C)c1,0.991,0.995,1,0.984,0.964,0.821,1.04,–,0.905,0.969,1.16,1.05,0.961,1.02,1,1.04,1.05,0.964,1.03,0.969
C[N+]1(C)CCCCC1,1.03,1.01,1.02,0.994,1.08,0.96,1.04,–,1.09,1.07,0.992,0.99,1.06,1.03,1.03,1.08,0.951,1,1.06,1
